# Shown are actives, neighbours in structure and some others; about 1% of the full set was active somewhere.
# ROCK2 inh: blocks human Rho kinase 2 activity; O75116; purified ROCK2, Kinase-Glo ATP depletion luminescence; inhibition, % at 6 µM; 0.35% of 60,000 active; AID 604;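 active = inhibition above the screen-wide mean inhibition plus 3 SD, cut at about 18% in these data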;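 also: plate controls were DMSO wells for no effect and Y-27632 control wells after no-enzyme background subtraction for full effect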
# PKA inh: blocks human protein kinase A activity; PKA Kemptide phosphorylation, Kinase-Glo ATP luminescence; inhibition, % at 6 µM; AID 524; 0.1% of 65,000 active;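 active = inhibition above the screen-wide mean inhibition plus 3 SD, cut at about 21% in these data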
# Hsp90 block: displaces geldanamycin probe from tumor Hsp90. P07900. NCI-N417 lysate Hsp90, Cy3B-geldanamycin FP displacement. inhibition, % at 30 µM. 0.35% of 64,000 active;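 active = inhibition above 50%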;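 also: 0% = tracer plus lysate wells and 100% = tracer alone without lysate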
# Cdc25B inh: inhibitors of human Cdc25B phosphatase; P30305; recombinant Cdc25B, OMFP fluorescence Ex485/Em525; inhibition, %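 (compounds tested at 10 µM final in the well)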; 0.1% of 65,000 active; in the data active = inhibition above about 50%
# Target sequence (P30305 whole entry, looked up): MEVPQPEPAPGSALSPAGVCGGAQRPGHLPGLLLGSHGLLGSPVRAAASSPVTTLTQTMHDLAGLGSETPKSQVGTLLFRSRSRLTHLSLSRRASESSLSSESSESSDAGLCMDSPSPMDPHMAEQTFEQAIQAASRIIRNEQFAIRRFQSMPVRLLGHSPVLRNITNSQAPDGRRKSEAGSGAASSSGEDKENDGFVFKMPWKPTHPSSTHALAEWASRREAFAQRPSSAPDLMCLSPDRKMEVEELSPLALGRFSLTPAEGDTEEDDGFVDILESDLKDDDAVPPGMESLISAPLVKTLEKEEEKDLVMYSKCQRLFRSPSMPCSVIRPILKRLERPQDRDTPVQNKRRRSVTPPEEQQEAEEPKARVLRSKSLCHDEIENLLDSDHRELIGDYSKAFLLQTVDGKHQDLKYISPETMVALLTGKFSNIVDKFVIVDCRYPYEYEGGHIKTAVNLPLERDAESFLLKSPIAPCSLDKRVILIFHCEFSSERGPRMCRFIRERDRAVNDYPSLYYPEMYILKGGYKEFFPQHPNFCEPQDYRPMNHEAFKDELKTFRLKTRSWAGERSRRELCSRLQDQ
# DUSP1 inh: blocks human MKP-1 phosphatase activity; recombinant MKP-1, OMFP hydrolysis fluorescence; inhibition, %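 (compounds tested at a single concentration somewhere between 10 and 100 µM)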; 0.15% of 65,000 active; AID 374;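 active = inhibition above about 50%, limit read from the data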;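 also: 0% = DMSO max control wells and 100% = wells with enzyme stopped by NaOH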
# SKBR3 24h inh: SK-BR-3 proliferation inhibitors | SK-BR-3 viability, CellTiter-Glo ATP luminescence, 24 h; stronger effect = lower value | 0.47% of 41,000 active | viability, % at 10 µM;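 active = viability at or below the median of all test compounds minus 3 SD, in both replicates if run twice, cut at about 45% in these data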;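 also: 100% = median untreated cell wells and 0% = median positive control drug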
# An asterisk follows results filed as active; x = not tested or not shown.
SMILES,ROCK2 inh,PKA inh,Hsp90 block,Cdc25B inh,DUSP1 inh,SKBR3 24h inh
O=C1CC2(CCCC2)CC(=O)N1CCCCN1CCN(c2ncccn2)CC1,x,x,-2,x,x,x
CCCn1c(SCC(=O)NCc2ccco2)nc2c1c(=O)n(C)c(=O)n2C,1,-2,-2,3,-10,86
CCCC12CN3CC(C)(CN(C1)C31CCCCC1)C2=O,x,-3,-5,-12,-1,x
CCn1c(CNC(=O)C(C)(C)C)nc2ccccc21,0,5,-2,-34,-5,x
CCOC(=O)N1CCC(NC(=O)CSCc2nc(-c3cccc(OC)c3)oc2C)CC1,0,-3,0,-12,9,x
O=CNCCCc1nc2ccccc2n1Cc1ccccc1,5,6,-3,-4,-11,86
CCN(CC)c1ccc2cc(NC(=O)CCC(=O)O)c(=O)oc2c1,-1,-5,0,-3,15,43*
Cc1ccc(S(=O)(=O)N(C)CCCC(=O)Nc2ccccn2)cc1,0,-4,-4,4,17,111
COc1ccc(Cl)cc1S(=O)(=O)N1CCN(c2ccc(F)cc2)CC1,10,8,-2,-10,-6,78
CCN1c2ccccc2NC2N=C(OC)C(c3ccccc3)C21 (stereo unspecified),5,6,-3,-10,2,36*
CC1(C)CCC2=C(O1)c1ccccc1C(=O)C2=O,x,x,89*,x,x,x
COc1cc(/C=C/C(=O)CC(=O)/C=C/c2ccc(O)c(OC)c2)ccc1O,-4,-6,13,-5,5,96
CCCCCC(=O)N1CC2(C)CN(C(=O)CCCCC)CC(C)(C1)C2=O,0,-3,120*,-38,-17,91
COC(=O)Nc1nc2ccc(C(=O)c3ccccc3)cc2[nH]1,-4,-9,-4,-2,-6,93
COc1ccc(OCc2nc(N)nc(Nc3cccc(C)c3C)n2)cc1,5,10,-2,0,-5,89
Cc1ccc(S(=O)(=O)Nc2ccc3oc(=O)sc3c2)c(C)c1,4,12,56*,14,-14,x
CCn1cc(C(=O)NCc2ccccn2)c(=O)c2cc(S(=O)(=O)N3CCCCC3)ccc21,-2,-3,65*,-2,33,x
CC1CCCCC1NS(=O)(=O)c1ccc(S(=O)(=O)N2CCCC2)cc1 (stereo unspecified),-4,-1,-3,-4,16,85
O=C(OCCCN1CCCCC1)c1ccc(O)cc1,3,0,-11,57*,-32,120
O=C(c1ccc2nc(-c3ccco3)c(-c3ccco3)nc2c1)N1CCN(c2ccccc2)CC1,-6,2,-3,2,32,85
O=C(CCN1C(=O)C2C3C=CC(C3)C2C1=O)NCCN1CCCc2ccccc21 (stereo unspecified),3,3,-7,-2,-7,30*
COC(=O)c1ccc(OC)c(CSc2nnc(COc3ccccc3)o2)c1,8,7,-3,-15,-34,99
COc1ccc(C2=NO[C@@H]3C(=O)N(C4CCCCC4)C(=O)[C@H]23)cc1OC,6,12,-1,0,-11,86
COc1cc2[nH]c(=O)n(CCC(=O)N3CCN(c4cccc(C)c4C)CC3)c(=O)c2cc1OC,x,7,x,-8,37,4.9*
CCCn1c(Nc2nc3ccccc3n2C)nc2ccccc21,3,-4,0,2,22,9.8*
SMILES,ROCK2 inh,PKA inh,Hsp90 block,Cdc25B inh,DUSP1 inh,SKBR3 24h inh
Oc1ccc(N=Cc2ccc(O)c(O)c2)cc1,7,5,93*,5,-2,x
Cc1ccc2[nH]c3c(NCc4ccco4)ncnc3c2c1,5,6,-10,3,-9,94
N#CC1=C(N)Oc2cc(O)ccc2C1c1ccncc1 (stereo unspecified),21*,10,-3,1,18,102
CC(=O)Nc1ccc(S(=O)(=O)N2CCN(c3nc(NC4CCCC4)c4ccccc4n3)CC2)cc1,4,1,-3,2,18,41*
CCN(Cc1ccccc1)S(=O)(=O)c1ccc(C(=O)Nc2nnc(C3CC3)o2)cc1,4,6,-1,7,-9,x
CN(C)C(CNc1nnnn1-c1ccccc1)c1ccco1 (stereo unspecified),6,3,-16,-12,12,x
COc1ccc(Nc2cc(C)nc3ncnn23)c(OC)c1,2,0,-2,1,15,x
COc1ccc(C(C(C(=O)c2ccco2)N2CCOCC2)N2CCOCC2)cc1 (stereo unspecified),-3,11,-1,-6,-9,85
N=c1sccn1CC(=O)Nc1ccccc1-c1ccccc1,x,6,x,-8,-4,33*
O=c1oc2c3c4c(cc2s1)CCCN4CCC3,x,x,69*,16,2,79
CN(C)/C=C1/Sc2ccccc2C1=O,x,2,x,-8,3,128
NC(=O)CSc1nnc2n(-c3ccccc3)c(=O)c3c4c(sc3n12)CCCCC4,2,5,0,15,6,32*
Cc1cc(NC(=O)CCCOc2ccc(Cl)cc2Cl)no1,-1,0,-3,64*,8,84
NC(=O)NC(=O)COC(=O)CCCc1c[nH]c2ccccc12,-5,4,-3,-2,29,x
CCOC(=O)c1sc2ncnc(N3CCN(C(=O)OCC)CC3)c2c1C,10,10,2,7,2,42*
O=C(NCc1ccc2c(c1)OCO2)C1CCCN1C(=O)Nc1cccc(Cl)c1 (stereo unspecified),0,4,0,-11,-4,34*
CC(C)NCC(O)Cn1c2c(c3ccccc31)CCc1c-2cnn1-c1ccccc1 (stereo unspecified),1,11,-3,-9,-39,2.2*
COc1cc(NC(C)CCCN)c2ncccc2c1Oc1ccc(Cl)cc1 (stereo unspecified),x,x,-5,x,x,x
Cn1cc(C(=O)NC2CCCCC2)c(=O)c2cc(S(=O)(=O)N3CCCC3)ccc21,5,3,1,4,34,51
Cc1nnc(NC(=O)c2ccc(S(=O)(=O)N(C)Cc3ccccc3)cc2)o1,6,7,0,6,-6,31*
NC[C@@H]1O[C@H](C23CC4CC(CC(C4)C2)C3)Cc2c1ccc(O)c2O,x,x,78*,x,x,x
Cn1c(C(=O)O)c(CC(=O)Nc2ccccc2F)c2ccccc21,1,0,-2,-6,13,30*
COc1ccc(C2CC(=O)C3=C(C2)Nc2ncnn2C3c2ccccc2)cc1 (stereo unspecified),-1,5,91*,-4,-1,102
CC(=O)c1ccc(N2CCN(C(=O)c3cc4c(-c5ccccc5F)nn(C)c4s3)CC2)cc1,7,7,-3,-6,11,x
Cc1ccc(C)n1-c1ccc2c(c1)COC2=O,-5,0,0,-2,-8,82

# Assay outcomes from PubChem.
